Bioassay records as filed in PubChem.
Only some compounds are listed: those with a hit (about 21% of all), similar ones and a draw of the others.
ELG1 DNA repair: ELG1-dependent DNA repair inhibition. HEK293T ELG1-luciferase reporter, luminescence, 16 h; DNA damage induced by 5-fluorouridine. Potency, µM (highest dose often 46.1 µM), for inactives: at the top dose activity change, negative = inhibition, usual class: inhibitors. 2.3% of 330,000 active. AID 504467; note: potency is the fitted concentration of half-maximal effect; nearly all actives have a fitted effect of over 55% in size
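Step one: seed 2,000 cells per well. Step two: pin-transfer compound or DMSO alongside 5-fluorouridine. Step three: incubate 16 hr, 37 °C, 5% CO2. Step four: add ONE-Glo, wait 30 min, read luminescence.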
IL-1B inflam inh: inflammasome signaling inhibition, IL-1 beta readout; THP-1 LPS/ATP IL-1B secretion, AlphaLISA, 16 h; hits give low values; activity change, % at 57.5 µM; 4.7% of 360,000 active; in the data active = activity change below about -50%; inconclusive = mostly about -30% to -49%
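Secreted IL-1B measured by AlphaLISA bead assay after 16 h compound exposure of THP-1 cells; compounds (final up to 57.5 uM) added 1 h before LPS (250 ng/mL) and ATP (1.25 mM) stimulation; lower signal means less secretion.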
RORgamma inh: inhibitors of mouse ROR gamma transcriptional activity; P51450; Drosophila S2 Gal4-RORgamma UAS-luciferase reporter, 20 h; Potency, µM (top dose mostly 53.6 µM), for the others: at the highest dose activity change, negative = inhibition, usual class: inhibitors; 5.4% of 310,000 active; AID 2551; note: potency is the fitted concentration of half-maximal effect; nearly all actives have a fitted effect of over 60% in size
Target sequence (P51450 whole entry, looked up, the tested form may be a part): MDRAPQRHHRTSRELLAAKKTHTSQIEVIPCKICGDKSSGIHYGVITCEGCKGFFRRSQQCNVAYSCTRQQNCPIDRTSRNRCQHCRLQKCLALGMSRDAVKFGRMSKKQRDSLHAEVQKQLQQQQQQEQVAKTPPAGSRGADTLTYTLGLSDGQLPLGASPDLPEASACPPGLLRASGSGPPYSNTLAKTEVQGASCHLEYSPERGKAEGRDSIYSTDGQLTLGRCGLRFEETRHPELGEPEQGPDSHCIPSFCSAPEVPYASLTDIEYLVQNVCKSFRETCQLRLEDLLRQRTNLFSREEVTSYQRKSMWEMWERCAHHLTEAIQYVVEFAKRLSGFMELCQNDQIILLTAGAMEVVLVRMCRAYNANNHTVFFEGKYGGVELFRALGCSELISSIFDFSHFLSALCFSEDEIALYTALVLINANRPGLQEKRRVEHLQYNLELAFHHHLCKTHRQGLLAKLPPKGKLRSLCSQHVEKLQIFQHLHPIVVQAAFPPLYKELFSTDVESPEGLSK
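Schneider cells (Drosophila), stable Gal4 DBD–ROR gamma + UAS-luc; 1 hr cmpd preincubation; Cu2+ induction 700 uM final; 20 hr ambient; luminescence.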
DT40 TDP1 no CPT: qHTS for Inhibitors of human tyrosyl-DNA phosphodiesterase 1 (TDP1): qHTS in cells in absence of CPT; DT40 Tdp1-/- hTDP1 cells, no CPT, ATP luminescence, 48 h; Potency, µM (top dose mostly 46.2 µM), inactives show at the top dose activity change, negative = growth inhibition, usual class: inhibitors; 15% of 420,000 active; AID 686978, 2013; note: potency is the fitted concentration of half-maximal effect; nearly all actives have a fitted effect of over 55% in size
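Camptothecin absent (DMSO only). Human TDP1-complemented DT40 knockout cells, 400 cells/well, 37 °C for minimum 48 hr; ATP measured via CellTiter-Glo, 30 min dark incubation, luminescence.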
TDP1 cell CPT: growth inhibition of DT40 Tdp1-/-;hTDP1 cells with camptothecin (screen for TDP1 inhibitors); AID 686979; 12% of 420,000 active; Potency, µM (highest dose often 46.2 µM), for inactives: at the top dose activity change, negative = growth inhibition, actives largely listed as inhibitors; chicken DT40 Tdp1-/-;hTDP1 cells + 20 nM CPT, ATP luminescence, 48 h; note: potency is the fitted concentration of half-maximal effect; nearly all actives have a fitted effect of over 55% in size
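Chicken DT40 Tdp1-/- cells stably complemented with human TDP1 were seeded at 400 cells/well in medium containing 20 nM camptothecin, exposed to pin-transferred compounds, and grown at 37 °C for at least 48 hr. Viability was read as ATP luminescence.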
Gal4-VP16 FLuc: inhibits Gal4-VP16 luciferase reporter, ROR gamma counter-screen. Drosophila S2 Gal4-VP16 UAS-luciferase, luminescence, 20 h. Potency, µM (highest dose often 53.6 µM), inactives show at the top dose activity, negative = inhibition, hits mostly inhibitors. 3.5% of 310,000 active. AID 2546;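 note: Gal4-VP16 expression switched on by copper sulfate through the metallothionein promoter; potency is the fitted concentration of half-maximal effect; nearly all actives have a fitted effect of over 50% in size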
Active calls of the source: *; ? = inconclusive; . = no result shown; [ ] = remark or other dose. Unless noted, calls come from the whole dose curve; as a rule, active = well fitted curve in the direction sought with a large enough effect; inconclusive = small, poorly fitted or top-dose-only effect, or another doubt; inactive = no such curve, though single readings can be large; an effect the other way counts as inactive or inconclusive. % is set by controls: 0 for no effect and ±100 for the full control effect.

SMILES | ELG1 DNA repair | IL-1B inflam inh | RORgamma inh | DT40 TDP1 no CPT | TDP1 cell CPT | Gal4-VP16 FLuc
FC(F)(F)c1nc(-c2cccs2)ncc1-c1nnnn1-c1ccc(Cl)cc1 | 20.6µM* | -26.8 | -21.4% | 2.91µM* | 4.11µM* | -5.5%
COc1cccc(CNC(=O)[C@@H]2CCCN2C(=O)[C@H]2CCCCN2C(=O)c2ccccc2)c1 | . | 22.3 | . | -19.3% | -12.4% | .
Cc1c2cnn(CC(=O)N3CCN(c4ccc(F)cc4)CC3)c(=O)c2c(C)n1Cc1ccc(F)cc1 | . | . | . | 7.31µM* | 23.1µM* | .
COc1ccc(OCc2nc(C#N)c(N3CCN(c4ccc(OC)cc4)CC3)o2)cc1 | -22.4% | -26.5 | ? | ? | ? | 2.9%
COc1cc(C=C2C(=O)C=CC2=O)ccc1O | . | -112.9* | . | 0.259µM* | 0.164µM* | .
Cc1cccc(-n2c(C)cc(C(=O)NC3CCCCC3)c2C)c1 | ? | -90.1* | ? | 13µM* | ? | ?
COc1cccc(CNC(=O)CSc2c3c(nc4ccc(Cl)cc24)CCCC3)c1OC | . | . | . | 9.2µM* | 7.31µM* | .
O=C(O)c1ccc(S(=O)(=O)c2ccc3c(c2)C(=O)N(NC(=O)c2ccc(O)cc2)C3=O)cc1 | 8.7% | 17.3 | 6.31µM* | 19.6% | 10.2% | 10µM*
O=C(c1cc(COc2ccc3ncccc3c2)on1)N1CCCCCC1 | ? | -11.0 | ? | 2.59µM* | 4.11µM* | ?
O=C(CCCN1C(=O)c2cccc3cccc(c23)C1=O)N1CCN(c2ccccc2O)CC1 | 10.3µM* | -14.4 | ? | 14.6µM* | ? | -0.9%
O=C(CNC(=O)c1ccc(F)cc1)OCc1cc(=O)n2ccsc2n1 | . | . | . | 3.6% | 9.5% | .
CC(=O)c1cc(-c2ccccc2)n(CCC(=O)NC2CCCCC2)c1C | -5.3% | 1.5 | -11.5% | ? | ? | 2.2%
CCOC(=O)c1cnc2c(Cl)cc(Cl)cc2c1NCCCN1CCOCC1 | ? | -10.1 | -28.2% | ? | -28.3% | -3.7%
Cc1ccc(S(=O)(=O)CCC(=O)Nc2ccc(OC(F)(F)F)cc2)cc1 | . | . | . | ? | 20.6µM* | .
CCOc1ccc(-n2c(C)cc(/C=N\NC(=O)CC(=O)NC3CCCCC3)c2C)cc1 | -21.3% | -29.1 | -18.3% | 13µM* | 18.4µM* | -0.8%
O=C(Cn1c(=O)n(Cc2ccco2)c(=O)c2ccc(C(=O)NC3CCCC3)cc21)Nc1ccc(F)cc1 | . | . | . | -17.3% | -27.1% | .
COCC(C)NC(=O)C1CC(=O)N(CCc2ccc(F)cc2)C1 (centres undefined) | . | 19.3 | . | -19.0% | -0.7% | .
COc1ccc(COC(=O)c2cc(S(=O)(=O)N3CCCCC3)ccc2N2CCOCC2)cc1 | ? | -2.9 | . | 16.4µM* | 18.4µM* | .
Cc1ccc(S(=O)(=O)Nc2cccc(-n3cnnn3)c2)cc1C | -1.9% | 22.6 | 29.4% | -16.0% | -28.2% | -16.1%
COc1ccc(-c2noc(C3CCCN(C(=O)c4cccc(C)c4)C3)n2)cc1 (centres undefined) | -20.1% | ? | 30.6% | 16.4µM* | 16.4µM* | -4.2%
c1ccc(CNc2oc(-c3ccccc3)nc2-c2cccc3ccccc23)cc1 | . | . | 2.7% | . | . | -9.3%
CN(C)c1ccc(NC(=S)NC(=O)/C=C/c2ccco2)cc1 | -0.6% | 3.2 | 14.1µM* | -23.0% | 1.4% | 9.3%
COc1cc(OC)cc(C(=O)NNC(=S)NC(=O)c2cccnc2)c1 | -20.4% | -0.3 | 11.2µM* | 3.66µM* | ? | -22.3%
